Only some compounds are listed: those with a hit (about 1.6% of all), similar ones and a draw of the others.
KCNQ2 inh – inhibitors of rat KCNQ2 potassium channel; CHO-K1 KCNQ2, FluxOR thallium flux, 20 min; stronger effect = lower value; actives 1.1% (n = 310,000); O88943; B-score at 10 µM;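 active means fluorescence ratio B-score at most minus 3 library SDs, with starting brightness B-score within 2 library SDs, cut at about -5.5 in these data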
Target sequence (O88943 whole entry, looked up): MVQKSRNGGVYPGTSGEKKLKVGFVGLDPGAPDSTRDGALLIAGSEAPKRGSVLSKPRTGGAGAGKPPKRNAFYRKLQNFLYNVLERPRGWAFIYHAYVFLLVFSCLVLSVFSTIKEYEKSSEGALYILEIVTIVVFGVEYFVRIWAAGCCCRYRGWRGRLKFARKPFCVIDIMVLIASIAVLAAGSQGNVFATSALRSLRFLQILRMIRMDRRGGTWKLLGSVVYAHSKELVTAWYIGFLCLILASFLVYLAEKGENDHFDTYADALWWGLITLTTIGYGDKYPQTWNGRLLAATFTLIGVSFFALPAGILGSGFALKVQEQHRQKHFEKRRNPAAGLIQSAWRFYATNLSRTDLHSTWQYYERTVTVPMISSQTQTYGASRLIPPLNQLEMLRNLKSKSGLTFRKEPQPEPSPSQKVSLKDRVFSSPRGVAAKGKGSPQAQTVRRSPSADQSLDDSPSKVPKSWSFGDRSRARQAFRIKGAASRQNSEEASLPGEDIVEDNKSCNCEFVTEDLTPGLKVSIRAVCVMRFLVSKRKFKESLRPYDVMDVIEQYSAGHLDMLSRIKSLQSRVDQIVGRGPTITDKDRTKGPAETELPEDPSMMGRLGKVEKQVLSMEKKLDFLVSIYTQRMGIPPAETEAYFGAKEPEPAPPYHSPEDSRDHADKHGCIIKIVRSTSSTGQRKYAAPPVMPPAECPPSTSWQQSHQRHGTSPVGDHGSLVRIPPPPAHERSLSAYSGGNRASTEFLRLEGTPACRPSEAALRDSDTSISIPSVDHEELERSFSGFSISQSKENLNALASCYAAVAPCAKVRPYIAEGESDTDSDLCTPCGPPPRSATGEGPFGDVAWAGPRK
KCNQ2 pot – KCNQ2 (rat) channel potentiation. CHO-K1 KCNQ2, FluxOR thallium flux fluorescence; stronger effect = higher value. actives 0.54% (n = 310,000). O88943. B-score at 10 µM;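 active means fluorescence ratio B-score at least 3 SD of library B-scores, with initial fluorescence B-score within 3 of them, cut at about 5.3 in these data; same plate scores as AID 2156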;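 further: B-score of peak minus minimum over baseline fluorescence ratio after K+ and Tl+ stimulus; positive B-score means potentiation of KCNQ2 with more thallium influx and brighter signal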
KCNQ2 block conf – confirmation of rat KCNQ2 potassium channel inhibitors; activity change, negative = inhibition, % at 10 µM; actives 57% (n = 1,000); shares compounds with KCNQ2 inh; KCNQ2-expressing cells, thallium flux, inhibition; stronger effect = lower value;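 further: 0% = vehicle wells and values are ratio percent relative to vehicle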
KCNQ1 spec – selectivity of KCNQ2 inhibitors against human KCNQ1; shares compounds with KCNQ2 inh; AID 493026; activity change, negative = inhibition, % at 10 µM; KCNQ1-expressing cells, FluxOR thallium flux fluorescence; stronger effect = lower value; actives 15% (n = 1,000);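 active means activity change at least 3 SD of negative controls below their mean in both duplicate wells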;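 further: CHO cells stably transfected with KCNQ1 and depolarized by potassium stimulus; peak minus minimum fluorescence over baseline after thallium addition; 0% = vehicle negative control and -100% = blank without thallium stimulus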
CHO parental ctr – KCNQ2 inhibitor counter-screen hit in parental CHO cells; thallium flux counter-screen; stronger effect = lower value; actives 14% (n = 1,000); shares compounds with KCNQ2 inh; activity change, % at 10 µM;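 further: 0% = vehicle negative controls with stimulus buffer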
KCNQ2 patch conf – rat KCNQ2 inhibition confirmed by electrophysiology | shares compounds with KCNQ2 inh | KCNQ2-expressing cells, automated patch clamp current | calls only at 10 µM | actives 49% (n = 550) | AID 588531
* hit, by the source's call; i = inactive; . = no result given; + = active, no number. Unless noted, how the calls were made is not given here.

SMILES	KCNQ2 inh	KCNQ2 pot	KCNQ2 block conf	KCNQ1 spec	CHO parental ctr	others
O=C(Nc1cccc(-c2csc(Nc3ccccc3)n2)c1)c1ccccc1	-6.8*	-6.8	i	i	i
O=C(COc1ccccc1)NCC(=O)Nc1cccc(S(=O)(=O)NC2=NCCC2)c1	i	.	.	.	.
CC1CCc2c(sc3nc(C(C)(C)C)nc(N4CCN(C(=O)CCl)CC4)c23)C1 (stereo unspecified)	i	.	.	.	.
COc1ccc(C(=O)C(OC(=O)c2ccccc2)c2ccccc2)cc1 (stereo unspecified)	-7*	-7	i	i	i
Cc1nn(C)c(C(=O)Sc2cccc(Cl)c2)c1[N+](=O)[O-]	-9.7*	-9.7	-47%*	-50%*	-34%*	KCNQ2 patch conf=i
Cn1cnc([N+](=O)[O-])c1NC(C)(C)C	i	0.13	.	.	.
Cc1ccc(N/C(N)=N/c2nc(C)cc(C)n2)cc1	i	0.74	.	.	.
Cc1cc(C)c(C)c(S(=O)(=O)N(C)C2CCN(C)CC2)c1C	i	.	.	.	.
Cc1cc(C)cc(CN2C(=O)NC3(CCCCCC3)C2=O)c1	i	0.03	.	.	.
O=C(NC(=S)NCc1ccc(-c2nc3ccccc3s2)cc1)c1ccco1	i	0.1	.	.	.
CCOc1ccc(N(C)S(=O)(=O)c2c[nH]c(C(=O)OC)c2)cc1	i	.	.	.	.
COc1ccccc1Nc1nc(N)nc(CN2CCCCC2)n1	i	.	.	.	.
Cc1ccc(N(CC(O)Cn2c3ccccc3c3ccccc32)S(C)(=O)=O)cc1 (stereo unspecified)	i	.	.	.	.
Cc1ccc2c(c1)SC1=NC(c3ccccc3)(C(F)(F)F)NC(=O)N12 (stereo unspecified)	i	.	.	.	.
O=C(COC(=O)CC(c1ccccc1)c1ccccc1)Nc1cccc(F)c1	i	.	.	.	.
COc1ccc(OCC(=O)N2N=C(C)CC2(O)C(F)(F)F)cc1 (stereo unspecified)	i	.	.	.	.
COc1ccc(CCNC(=O)c2cccc(NS(=O)(=O)c3ccccc3F)c2)cc1OC	i	0.43	.	.	.
Clc1cccc(/C=N/N2CCN(Cc3ccccc3)CC2)c1	i	.	.	.	.
O=C(NCC1CCCO1)c1ccc(COc2ccccc2Br)cc1 (stereo unspecified)	i	5.3*	.	.	.
CCOc1ccc(CCNC(=O)COC(=O)c2ccc(Br)o2)cc1OCC	i	.	.	.	.
Clc1ccc(/C=N/NC(=Nc2ccccc2)c2ccccn2)c(Cl)c1	-8.2*	-8.2	-28%*	i	i	KCNQ2 patch conf=+
CC(C)CN(C(=O)CCCOc1ccc(Cl)cc1Cl)c1c(N)n(Cc2ccccc2)c(=O)[nH]c1=O	i	0.08	.	.	.
Cc1ccc(CC(=O)O/N=C(\N)Cc2ccc([N+](=O)[O-])cc2)cc1	i	.	.	.	.
Cc1ccc(OCc2nnc(SCC(=O)Nc3cccc4ccccc34)n2-c2ccccc2)cc1	-8.5*	-8.5	i	i	i
O=C(NCC1CC1)c1ccccc1Cl	i	0.16	.	.	.
SMILES	KCNQ2 inh	KCNQ2 pot	KCNQ2 block conf	KCNQ1 spec	CHO parental ctr	others
Cc1ccc(C(=O)/C=C/C(=O)c2ccc(C)cc2)cc1	-7.5*	-7.5	i	i	i
Cn1c(C2CCCCC2)nc2cc(N)ccc21	i	.	.	.	.
O=C(NCCC(=O)N(CCc1ccccc1)Cc1ccccc1)c1ccc(Br)cc1	-9.2*	-9.2	-18%*	i	i	KCNQ2 patch conf=i
CCOC(=O)COc1c(OC)cc(Cl)cc1C1Nc2ccccc2C(=O)N1c1cccc(C)c1 (stereo unspecified)	-10*	-10	i	i	i
COc1ccccc1NC(=O)C(C)N(C)Cc1ccc(Cl)s1 (stereo unspecified)	i	.	.	.	.
CCOc1ccc(CN(C)C(=O)CNC(=O)c2ccc3ccccc3c2)cc1OC	i	.	.	.	.
COc1ccccc1NS(=O)(=O)c1ccc(Cl)c(NC(=O)C(C)N2C(=O)c3ccccc3C2=O)c1 (stereo unspecified)	i	1.2	.	.	.
O=C(CSc1ccccc1C(=O)O)c1ccc(Cl)cc1	i	1	.	.	.
C=CCSc1nc2c(c(C3CC=CCC3)c1C#N)CCC2 (stereo unspecified)	-12*	-12	-32%*	-31%*	-22%*	KCNQ2 patch conf=i
CCOc1cccc(CNCCO)c1OCc1ccc(Cl)cc1Cl	i	1	.	.	.
CSCCCNC(=S)N(C)CC(=O)Nc1ccc(C)cc1	i	1.2	.	.	.
COc1ccccc1NC(=O)N(Cc1ccccc1)c1ccccn1	i	.	.	.	.
Cc1ccccc1SCC(=O)Nc1cc(C(F)(F)F)ccc1N1CCOCC1	-9.5*	-9.5	-30%*	i	i	KCNQ2 patch conf=i
CN(Cc1ccc(Br)cc1)C(=O)CCN1C(=O)c2cccc([N+](=O)[O-])c2C1=O	i	.	.	.	.
Cc1ccc(S(=O)(=O)N2CCN(C(=O)CCn3cncn3)CC2)cc1C	i	2	.	.	.
COC(=O)c1ccc(C(=O)OC)c(NC(=O)COC(=O)CC2CC3CCC2C3)c1 (stereo unspecified)	-11*	-11	i	i	i
Cc1nc2ccccc2c(=O)n1/N=C/c1cccs1	i	.	.	.	.
COc1ccc(/C=C2\Sc3ccc(C(=O)N4CCc5ccccc5C4)cc3N(C)C2=O)cc1	i	.	.	.	.
COc1cc(/C=C/C(=O)N(Cc2ccccc2)c2ccccn2)cc(OC)c1OC	-7.9*	-7.9	-29%*	i	i	KCNQ2 patch conf=+
CC(=O)NS(=O)(=O)c1ccc(NC(=O)c2cccc3ccccc23)cc1	i	0.42	.	.	.
COc1ccc(S(=O)(=O)N(C)c2ccc(C(=O)Nc3cccnc3)cc2)cc1OC	i	2.8	.	.	.
Cc1c(C(=O)NC(C)C)c(-c2ccccc2)nn1-c1ccccc1	i	.	.	.	.
COc1ccccc1CNCC(O)(c1ccc(Cl)cc1)c1ccc(Cl)cc1	i	.	.	.	.
CCC(=O)c1ccc(OCC(O)CNCc2ccc(F)cc2)cc1 (stereo unspecified)	i	0.66	.	.	.
COc1cccc(CNC(=O)CCC2CCCN(C(=O)c3ccoc3)C2)c1 (stereo unspecified)	i	0.47	.	.	.
SMILES	KCNQ2 inh	KCNQ2 pot	KCNQ2 block conf	KCNQ1 spec	CHO parental ctr	others
CCSc1nnc(NC(=O)CC)s1	i	0.02	.	.	.
Cc1cccc(C)c1OCC(=O)Nc1cccc(-c2nnc(-c3ccccc3)o2)c1	-9.5*	-9.5	-28%*	i	i	KCNQ2 patch conf=i
CCSc1nnc(-c2cccc(S(=O)(=O)N(CC)CC)c2)n1Cc1ccccc1	-10*	-10	i	i	i
Cn1c(NCc2cccc(Br)c2)nc2ccccc21	-9*	-9	-34%*	-28%*	-22%*	KCNQ2 patch conf=+
CCOC(=O)CSc1c(-c2ccc(Cl)cc2)[nH]c2ccccc12	i	.	.	.	.
COc1cc2cc(C(c3nnnn3C3CCCC3)N3CCCCC3)c(=O)[nH]c2cc1OC (stereo unspecified)	-7*	-7	-22%*	i	i	KCNQ2 patch conf=+

Source: PubChem BioAssay
